In PMC9838217, “Structure of SALL4 zinc finger domain reveals link between AT-rich DNA binding and Okihiro syndrome” one finds binding signal data, which are given here for 23 sequences.

Where a chain is given by its changes, count along the chain named.

Common to all, as to experiment: HT-SELEX; high values mean tight binding
Holding throughout (details): protein: recombinant; vector His6-GST; dsDNA, one strand shown

The target in one experiment is T1, SALL4 ZFC4 WT (HT-SELEX) (Mus musculus, UniProt Q8BX22 870-940).
T1 sequence: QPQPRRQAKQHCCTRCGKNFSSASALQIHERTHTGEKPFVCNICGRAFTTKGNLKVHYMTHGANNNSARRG
The procedure, abridged: (§1)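 Purified recombinant mouse SALL4 zinc finger cluster 4 (residues 870–940, 1 µg) and library DNA (1.5 µg first cycle, 200 ng later) were incubated for 10 min at room temperature in 100 µl of 10 mM Tris–HCl pH 7.5, 50 mM NaCl, poly(dI-dC) and DTT. After Ni2+ bead capture and up to 6 triplicate cycles of selection, DNA was MiSeq-sequenced and scanned for 6-mers. Binding signal is the fold change in each canonical k-mer's read fraction relative to the initial random library.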

Experiment [1] deals with T2, SALL4 ZFC4 R900W (HT-SELEX) (Mus musculus, UniProt Q8BX22 870-940, R900W).
T2 sequence: T1 sequence with R31W
Summed up: as §1

For experiment [2], the target named is T3, SALL4 ZFC4 G921D (HT-SELEX) (Mus musculus, UniProt Q8BX22 870-940, G921D).
T3 sequence: T1 sequence with G52D
Summed up:
as §1

Turning to AGACAC, the binding signal with SALL4 ZFC4 WT (HT-SELEX) worked out at 0.683 ± 0.0462 fold-change vs cycle 0; in experiment [1], 0.821 ± 0.037 fold-change vs cycle 0; in experiment [2], 0.923 ± 0.0183 fold-change vs cycle 0.

On to AGTTTA, for which the binding signal with SALL4 ZFC4 WT (HT-SELEX) came to 1.89 ± 0.117 fold-change vs cycle 0; in experiment [1] it was 1.94 ± 0.143 fold-change vs cycle 0; in experiment [2] it was 1.72 ± 0.194 fold-change vs cycle 0.

With ACGCAA, the binding signal with SALL4 ZFC4 WT (HT-SELEX) turned out to be 0.452 ± 0.0105 fold-change vs cycle 0; in experiment [1] it was 0.521 ± 0.02 fold-change vs cycle 0; in experiment [2] it was 0.635 ± 0.0427 fold-change vs cycle 0.

Consider ATTCGA, for which the binding signal in the experiment with SALL4 ZFC4 WT (HT-SELEX) worked out at 1.07 ± 0.0464 fold-change vs cycle 0; in experiment [1] it was 1.15 ± 0.0515 fold-change vs cycle 0; in experiment [2] it was 1.2 ± 0.0363 fold-change vs cycle 0.

For the sequence AGGTTG, the values for the binding signal (in the experiment with SALL4 ZFC4 WT (HT-SELEX); in experiment [1]; in experiment [2]) were 0.791 ± 0.0234 fold-change vs cycle 0, 0.894 ± 0.0252 fold-change vs cycle 0 and 0.945 ± 0.0127 fold-change vs cycle 0, respectively.

Take ACTAAC: the binding signal is 1.38 ± 0.0461 fold-change vs cycle 0 with SALL4 ZFC4 WT (HT-SELEX), 1.53 ± 0.0676 fold-change vs cycle 0 in experiment [1] and 1.43 ± 0.0927 fold-change vs cycle 0 in experiment [2].

Turning to TAGCTA, the figures for the binding signal (in the experiment with SALL4 ZFC4 WT (HT-SELEX); in experiment [1]; in experiment [2]) were 1.22 ± 0.05 fold-change vs cycle 0, 1.3 ± 0.064 fold-change vs cycle 0 and 1.29 ± 0.0827 fold-change vs cycle 0, respectively.

Regarding ATACTG, the binding signal was found to be 1.31 ± 0.0361 fold-change vs cycle 0 with SALL4 ZFC4 WT (HT-SELEX), 1.4 ± 0.0644 fold-change vs cycle 0 in experiment [1] and 1.36 ± 0.0801 fold-change vs cycle 0 in experiment [2].

As for AGGTTA, the binding signal with SALL4 ZFC4 WT (HT-SELEX) was 1.49 ± 0.0813 fold-change vs cycle 0; in experiment [1], 1.57 ± 0.127 fold-change vs cycle 0; in experiment [2] it was 1.44 ± 0.162 fold-change vs cycle 0.

In the case of GTTTGA, the results for the binding signal (with SALL4 ZFC4 WT (HT-SELEX); in experiment [1]; in experiment [2]) were 1.14 ± 0.0365 fold-change vs cycle 0, 1.26 ± 0.0348 fold-change vs cycle 0 and 1.23 ± 0.0615 fold-change vs cycle 0, respectively.

Consider GATTCA, for which the binding signal stood at 1.35 ± 0.0551 fold-change vs cycle 0 with SALL4 ZFC4 WT (HT-SELEX), 1.38 ± 0.0852 fold-change vs cycle 0 in experiment [1] and 1.33 ± 0.0688 fold-change vs cycle 0 in experiment [2].

Turning to TAGTCA, the results for the binding signal (with SALL4 ZFC4 WT (HT-SELEX); in experiment [1]; in experiment [2]) were 1.26 ± 0.0279 fold-change vs cycle 0, 1.4 ± 0.0422 fold-change vs cycle 0 and 1.34 ± 0.0704 fold-change vs cycle 0, respectively.

For the sequence GGCATA, the binding signal with SALL4 ZFC4 WT (HT-SELEX) came out at 0.502 ± 0.0157 fold-change vs cycle 0; in experiment [1], 0.562 ± 0.025 fold-change vs cycle 0; in experiment [2] it was 0.668 ± 0.0401 fold-change vs cycle 0.

Turning to CCAGAG, the binding signal with SALL4 ZFC4 WT (HT-SELEX) turned out to be 0.463 ± 0.0303 fold-change vs cycle 0; in experiment [1], 0.544 ± 0.0428 fold-change vs cycle 0; in experiment [2], 0.625 ± 0.0553 fold-change vs cycle 0.

Turning to AAAAAG, the binding signal was 1.57 ± 0.0619 fold-change vs cycle 0 with SALL4 ZFC4 WT (HT-SELEX), 1.68 ± 0.0943 fold-change vs cycle 0 in experiment [1] and 1.52 ± 0.129 fold-change vs cycle 0 in experiment [2].

Take CTCGAG: the binding signal was found to be 0.462 ± 0.0432 fold-change vs cycle 0 in the experiment with SALL4 ZFC4 WT (HT-SELEX), 0.548 ± 0.0598 fold-change vs cycle 0 in experiment [1] and 0.638 ± 0.046 fold-change vs cycle 0 in experiment [2].

With AACCAG, the binding signal with SALL4 ZFC4 WT (HT-SELEX) came out at 0.772 ± 0.0439 fold-change vs cycle 0; in experiment [1], 0.91 ± 0.0252 fold-change vs cycle 0; in experiment [2], 0.941 ± 0.0329 fold-change vs cycle 0.

For the sequence AAGCCT, the binding signal is 0.633 ± 0.0294 fold-change vs cycle 0 with SALL4 ZFC4 WT (HT-SELEX), 0.72 ± 0.0269 fold-change vs cycle 0 in experiment [1] and 0.848 ± 0.0353 fold-change vs cycle 0 in experiment [2].

For CTGAAA, the binding signal with SALL4 ZFC4 WT (HT-SELEX) worked out at 1.19 ± 0.0701 fold-change vs cycle 0; in experiment [1] it was 1.28 ± 0.0787 fold-change vs cycle 0; in experiment [2] it was 1.21 ± 0.0732 fold-change vs cycle 0.

Take GAAGGA: the binding signal in the experiment with SALL4 ZFC4 WT (HT-SELEX) was 0.959 ± 0.0373 fold-change vs cycle 0; in experiment [1] it was 1.11 ± 0.0789 fold-change vs cycle 0; in experiment [2] it was 1.08 ± 0.0796 fold-change vs cycle 0.

Consider ATACCG, for which the binding signal came to 0.646 ± 0.0192 fold-change vs cycle 0 in the experiment with SALL4 ZFC4 WT (HT-SELEX), 0.699 ± 0.038 fold-change vs cycle 0 in experiment [1] and 0.799 ± 0.0271 fold-change vs cycle 0 in experiment [2].

In the case of AGTGAT, the binding signal with SALL4 ZFC4 WT (HT-SELEX) was 1.45 ± 0.0292 fold-change vs cycle 0; in experiment [1], 1.59 ± 0.0395 fold-change vs cycle 0; in experiment [2], 1.53 ± 0.097 fold-change vs cycle 0.

With TATAAA, the binding signal in the experiment with SALL4 ZFC4 WT (HT-SELEX) was determined as 3.97 ± 0.451 fold-change vs cycle 0; in experiment [1] it was 2.53 ± 0.209 fold-change vs cycle 0; in experiment [2], 2.14 ± 0.302 fold-change vs cycle 0.
